Pf growth 96h = Primary qHTS for delayed death inhibitors of the malarial parasite plastid, 96 hour incubation; P. falciparum luciferase reporter growth, 96 h; Potency, µM (doses to about 28.7 µM), without a hit: at the highest dose activity change, negative = inhibition, usual class: inhibitors; 320,000 tested, 6.9% active; AID 504834, 2011; further: potency means the concentration at half of the fitted maximal effect; on the % scale 0 is the no-effect control and ±100 the full control effect
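Readout is luminescence from an integrated firefly luciferase in P. falciparum. Red cells, 2% hematocrit and 0.05% parasitemia final, were cultured with compound through two parasite generations (96 hours) at 37 C, 5% CO2.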
Cycloheximide cs = Cycloheximide Counterscreen for Small Molecule Inhibitors of Shiga Toxin; 300,000 tested, 12% active; AID 2314, 2010; cell reporter, cycloheximide protein synthesis inhibition counterscreen; max response, %; in the data active means max response mostly above about 13%, no sharp cut-off; inactive means mostly below about 14%; further: read at 38.3 µM for the half of the compounds with a filed dose; 0% is about no effect
LmPK inh = qHTS Assay for Inhibitors of Leishmania Mexicana Pyruvate Kinase (LmPK) | purified LmPK, Kinase-Glo ATP luminescence, 1 h | Potency, µM (series often up to 57.5 µM), without a hit: at the highest dose activity change, negative = inhibition, usual class: inhibitors | 290,000 tested, 0.37% active; further: potency means the concentration at half of the fitted maximal effect; on the % scale 0 is the no-effect control and ±100 the full control effect
Target sequence (Q27686 whole entry, looked up): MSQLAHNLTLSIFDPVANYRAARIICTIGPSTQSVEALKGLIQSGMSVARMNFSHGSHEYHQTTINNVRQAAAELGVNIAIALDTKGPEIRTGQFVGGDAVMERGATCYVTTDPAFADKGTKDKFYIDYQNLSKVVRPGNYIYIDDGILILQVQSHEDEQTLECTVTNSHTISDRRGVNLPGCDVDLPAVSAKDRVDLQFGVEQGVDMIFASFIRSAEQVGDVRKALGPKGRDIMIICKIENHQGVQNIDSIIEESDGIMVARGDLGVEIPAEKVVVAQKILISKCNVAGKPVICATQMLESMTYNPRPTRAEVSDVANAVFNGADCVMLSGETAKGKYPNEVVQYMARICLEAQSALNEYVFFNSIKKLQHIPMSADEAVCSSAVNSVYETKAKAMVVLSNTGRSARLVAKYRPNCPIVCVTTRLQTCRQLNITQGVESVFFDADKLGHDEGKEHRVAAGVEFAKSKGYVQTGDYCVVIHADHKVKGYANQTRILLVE
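Purified LmPK (0.1 nM) with 0.5 mM PEP and 0.1 mM ADP in imidazole buffer pH 7.2 with MgCl2/KCl, 1 h at room temperature. ATP formed was read by luciferase luminescence and normalized to no-enzyme and uninhibited controls.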
Pf growth 48h = Primary qHTS for delayed death inhibitors of the malarial parasite plastid, 48 hour incubation; 310,000 tested, 5.9% active; Potency, µM (doses to about 28.7 µM), inactives show at the top dose activity change, negative = inhibition, hits mostly inhibitors; P. falciparum luciferase growth in erythrocytes, 48 h; further: potency means the concentration at half of the fitted maximal effect; on the % scale 0 is the no-effect control and ±100 the full control effect
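Erythrocytes infected with P. falciparum carrying an integrated firefly luciferase reporter (2% hematocrit, 0.1% parasitemia final) were exposed to compounds in RPMI 1640 with 0.5% Albumax at 37 C, 5% CO2. Growth inhibition was scored as reduced luminescence.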
Shiga toxin inh = A qHTS for Small Molecule Inhibitors of Shiga Toxin | 290,000 tested, 9.2% active | inhibition, % at 38.7 µM | Vero cells, Shiga toxin protein synthesis inhibition reporter; in the data active means inhibition mostly above about 28%, no sharp cut-off; inactive means mostly below about 43%; further: 0% is about no effect
Numbers without * were called inactive; i = inactive; ? = inconclusive; · = not tested or not shown; [ ] = another dose, or the depositor's remark. A selection: hits, their analogues and other compounds. The true share with any hit is near 22%. Unless noted, the call rests on the fitted dose curve; in most records, active means well fitted inhibition curve with a large enough effect; inconclusive means small, poorly fitted or top-dose-only effect, or another doubt; inactive means no such curve, though single readings can be large or run the other way.

SMILES	Pf growth 96h	Cycloheximide cs	LmPK inh	Pf growth 48h	Shiga toxin inh
O=C(NN1CCOCC1)c1ccc(Cl)c([N+](=O)[O-])c1	-3%	27*	0%	-19%	62*
COc1ccc(-c2n(-c3ccccn3)c3ccccc3[n+]2-c2ccccn2)cc1	4.1µM*	4	0%	10µM*	22
Cc1ccc(S(=O)(=O)Nc2ccc3c(c2)OCCO3)cc1	7%	6	-1%	-2%	8
Cc1ccccc1C(=O)c1cccn1CC(=O)NC(C)c1ccccc1 (stereo not given)	-17%	-2	-1%	-2%	10
CCOCCCn1c(=S)[nH]c2cc(C(=O)NC3CCCC(C)C3C)ccc2c1=O (stereo not given)	?	-3	0%	13%	2
CCN(CC(=O)Nc1ccc2c(c1)OCCO2)C(=O)/C=C/c1ccccc1	28%	36*	10%	75%	47
COc1ccc(-n2nc(C(=O)NCCc3ccc(OC)c(OC)c3)c3c4ccccc4n(C)c3c2=O)cc1	·	-4	·	·	-12
O=C1[C@@H]2Cc3c([nH]c4ccccc34)C(c3cccc([N+](=O)[O-])c3)N2C(=O)CN1CCCO (stereo not given in full)	6%	-3	4%	10%	-5
O=C(N/N=C/c1ccc(C(F)(F)F)cc1)c1ccncc1	1.7µM*	3	-3%	-6%	7
Cn1ccnc1SCC(=O)Nc1ccc([N+](=O)[O-])cn1	-9%	-3	3%	10%	-7
COc1ccc2oc(=O)c(C(=O)NC3CCCCCC3)cc2c1	?	23*	4%	31%	·
S=c1[nH]nc(-c2ccn[nH]2)n1-c1ccccc1Cl	-2%	28*	?	7%	72*
CCN1C(=O)C(CC(=O)Nc2ccc(F)cc2)N(Cc2ccc3c(c2)OCO3)C1=S (stereo not given)	?	7	13%	?	-5
CCCOc1ccc(N2C(=O)CC(N(CCc3ccc(OC)c(OC)c3)C(=O)c3ccccc3)C2=O)cc1 (stereo not given)	11%	-1	2%	-22%	-6
COc1ccccc1NC(=O)CSC1=NC(=O)C(Cc2ccccc2)C(=O)N1 (stereo not given)	?	-3	-3%	0%	-4
CC1(CC(=O)N/N=C/c2ccc(-c3ccc(Cl)cc3)o2)OCCO1	?	15*	-1%	55%	13
COC(=O)C1CCN(C(=O)COC(=O)c2cc(-c3cccs3)nn2-c2ccccc2)CC1	-2%	·	·	?	·
CC(=O)c1ccc(N2CCN(C(=O)c3cccs3)CC2)c(F)c1	?	16*	-3%	?	16
COc1cccc(C(=O)NN2CC(O)=C(c3nc4ccccc4s3)C2=N)c1	1%	-2	2%	-46%[5.75 µM]	-13
COc1ccc(C(=O)/C=C/Nc2cc(C)on2)c(OC)c1	57%	25*	-5%	50%	65
Cc1csc2c(N3CCN(C(=O)Nc4ccc(OC(F)(F)F)cc4)CC3)ncnc12	?	-1	9%	1.5µM*	-1
O=C1N(c2cccc(Cl)c2)C(c2cccnc2)N2CCCN12 (stereo not given)	13µM*	11	3%	5%	-4
CCCCOc1ncnc2c1[nH]c1ccc(C)cc12	337%	43*	3%	203%	106*
CNC(=O)c1cc2cccc(OC)c2oc1=O	-2%	0	1%	-3%	-5
Cc1nc2cc(C(F)(F)F)ccc2n1C1CCN(Cc2nnnn2Cc2cccs2)CC1	-89%	-3	8%	9.3µM*	23
SMILES	Pf growth 96h	Cycloheximide cs	LmPK inh	Pf growth 48h	Shiga toxin inh
CCCCOc1ccc(OCCSc2nc3ccccc3n2CC(=O)O)cc1	?	-3	3%	-14%	-5
CNC(=S)N(Cc1cc2cc(OC)c(OC)cc2[nH]c1=O)C1CCCC1	3%	-2	1%	?	-3
CC(C)C[C@H](NC(=O)N1CCn2c1nc1ccccc12)C(=O)N[C@H](Cc1ccccc1)C(=O)O	?	-1	11%	3%	-2
Cc1oc2ccccc2c1-c1cn2c(n1)SCC2	?	11*	-2%	4%	24
C#CCOCCOCCOCCNc1nc(N2CCN(C(=O)CCCCCCCCCCNC(=O)[C@@H](CCSC)n3cc(CCO)nn3)CC2)nc(N2CCN(C(=O)CCCCCCCCCCNC(=O)[C@H]([C@@H](C)CC)n3cc(CCCCCN)nn3)CC2)n1	2.1µM*	·	·	1.7µM*	·
CCOC(=O)c1n[nH]n2c1nc(=O)c1ccccc12	?	-4	4%	?	-15
O=[N+]([O-])c1ccc(Cl)cc1	?	·	·	32%	·
N#CCN1CCN(CC(=O)Nc2ccc(OCc3ccccc3)cc2)CC1	?	23*	0%	19%	-22
COc1ccc(CNC(=O)CN2C(=O)CCSc3ccc(S(=O)(=O)N4CCCC4)cc32)cc1	-14%	-2	1%	-20%	-11
N#CCc1nc2ccccc2c(=O)[nH]1	0%	3	-2%	0%	17
O=C(Nc1ccc2c(c1)CCC2)c1ccc(Br)o1	·	44*	-29%	107%	76*
COC(=O)C1=C(c2cccc(OCc3ccccc3)c2)C[C@@H]2CC[C@H]1N2C(=O)NCc1ccccc1OC	?	·	·	7.4µM*	·
Cc1cccnc1Nc1nc(-c2ccccc2)cs1	5%	67*	-14%	-42%	104*
COc1ccc(CC(NC(C)=O)C(=O)NC2CCN(S(=O)(=O)c3ccc(NC(C)=O)cc3)CC2)cc1OC (stereo not given)	13µM*	1	4%	0%	-8
CCN(CC)C(=O)c1cn(-c2cccc(OC)c2)c(=O)c2ccccc12	?	-1	1%	-7%	-12
Cc1ccc(Sc2nc(-c3ccccc3)nnc2C(F)(F)F)cc1	0%	-3	-7%	13µM*	-9
Cc1ccc(NC(=O)COC(=O)CC2SC(N3CCCC3)=NC2=O)cc1 (stereo not given)	-21%	·	·	-24%	·
CC(C)CCn1cnc2c(cnn2-c2ccc(F)cc2)c1=O	·	36*	-2%	112%	60*
O=c1c2ccccc2nc(-c2ccccc2)n1Cc1ccccc1	-23%	22	-1%	17%	83*
C[C@@H](NC(=O)c1nc[nH]c1C(=O)NCC(=O)OCc1ccccc1)c1ccccc1	120%	-1	2%	36%	-10
CCOc1ccc(N=c2scc(-c3ccccc3)n2CCO)cc1	-22%	29*	2%	·	43
CCOc1ccc(CN2CCN(Cc3cccc4c3OCO4)CC2CCO)cc1 (stereo not given)	?	-2	5%	26%	-3
O=C(CCCn1c(=O)[nH]c2cc(Cl)ccc2c1=O)NCCC1=CCCCC1	?	-2	-9%	·	15
O=C(N/N=C/c1ccc(OC(=O)c2cccs2)cc1)c1ccc(F)cc1	40%	-2	1%	10%	2
CCN(CC)c1ncnc2c1[nH]c1ccccc12	·	-3	-1%	4.1µM*	-22
Cc1[nH]c2ccccc2c1/C=N/NC(=O)CNC(=O)c1ccc2c(c1)OCCO2	16%	-3	1%	13%	-1
CCOC(=O)CCCc1c[nH]c2ccccc12	?	8	-2%	-10%	38

Source: PubChem
